Assay outcomes from PubChem BioAssay.
ATXN2 expr inh – ATXN2 expression inhibition. HEK-293 ATXN2-luciferase reporter, luminescence, 24 h. Potency, µM (titrated, usually from 57 µM), inactives show at the highest dose activity change, negative = inhibition, actives largely listed as inhibitors. actives 0.72% (n = 360,000). AID 1745845; note: potency is the fitted concentration of half-maximal effect; % is set by controls: 0 for no effect and ±100 for the full control effect; nearly all actives have a fitted effect of over 55% in size
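ATXN2-luciferase reporter cells (luciferase flanked by upstream and downstream ATXN2 gene portions) were treated 24 h at 37 °C with compounds at up to 57 uM. SteadyGlo luminescence gave expression; GF-AFC fluorescence gave viability.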
IL-1B inflam inh – blocks inflammasome-driven IL-1 beta release | THP-1 LPS/ATP IL-1B secretion, AlphaLISA, 16 h; hits give low values | AID 743279 | activity change, % at 57.5 µM | actives 4.7% (n = 360,000); in the data active = activity change below about -50%; inconclusive = mostly about -30% to -49%; note: % is set by controls: 0 for no effect and ±100 for the full control effect
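THP-1 cells pretreated 1 hr with compounds (up to 57.5 uM final), then stimulated with LPS (250 ng/mL final) plus ATP (1.25 mM final); secreted IL-1B measured by AlphaLISA after 16 hr, decreased signal indicating inhibition.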
ATXN viability – viability counter-screen for ATXN expression inhibitors; S2 cells (HEK-293 line with an ATXN2-luciferase reporter) viability, CellTiter-Fluor protease fluorescence, 24 h; Potency, µM (top dose mostly 56.7 µM), most hits filed as cytotoxic; actives 0.49% (n = 400,000); note: potency is the fitted concentration of half-maximal effect; nearly all actives have a fitted effect of over 40% in size
TGFb inhibitor – inhibitors of TGF-b signaling; Potency, µM (highest dose often 46.1 µM), for the others: at the top dose activity, negative = inhibition, hits mostly inhibitors; HepG2 CAGA-GFP TGF-b/SMAD3 reporter, GFP fluorescence, 18 h; TGF-beta stimulated, 500 pg/mL final; AID 588855; actives 1.2% (n = 410,000); note: potency is the fitted concentration of half-maximal effect; % is set by controls: 0 for no effect and ±100 for the full control effect; nearly all actives have a fitted effect of over 65% in size
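Inhibition of TGF-beta-driven CAGA-GFP reporter expression in HEPG2 cells is measured by cellular GFP fluorescence after 18 h stimulation with 500 pg/mL recombinant TGF-beta in 1% FBS medium at 37 degrees C.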
HepG2 tox – counter-screen for TGF-b inhibitors: cytotoxicity in HepG2 cells. Potency, µM (titrated, usually from 46.1 µM), inactives show top-dose activity change, negative = cytotoxicity, actives largely listed as cytotoxic. actives 0.76% (n = 410,000). HepG2 CAGA-GFP viability, ATP luminescence, 18 h; note: potency is the fitted concentration of half-maximal effect
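HepG2 CAGA-GFP cells (1000/well, DMEM with 1% FBS) received compound, then TGF-beta at 500 pg/mL final, and were incubated 18 hours at 37 degrees C. Viability was read by CellTiter-Glo luminescence. Media-only wells were set as complete cell-killing and DMSO as no toxicity.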
Numbers without * were called inactive; i = inactive; ? = inconclusive; . = no result shown; [ ] = remark or other dose. Shown are actives, neighbours in structure and some others; about 5.7% of the full set was active somewhere. Unless noted, calls come from the whole dose curve; as a rule, active = well fitted curve in the direction sought with a large enough effect; inconclusive = small, poorly fitted or top-dose-only effect, or another doubt; inactive = no such curve, though single readings can be large; an effect the other way counts as inactive or inconclusive.

SMILES	ATXN2 expr inh	IL-1B inflam inh	ATXN viability	TGFb inhibitor	HepG2 tox
Cc1ccc(C)c(NC(=O)CSc2nc3nccnc3c(=O)n2CCc2c[nH]c3ccccc23)c1	.	.	.	-37.7%	-20.2%
CCOc1ccc2nc(N3CCN(C(=O)c4ccco4)CC3)sc2c1	.	.	.	-1.5%	-23.1%
Cc1cccnc1Nc1nc(-c2ccc(F)cc2)cs1	71.0%	-52.0*	i	?	0.9%
Cc1ccc2c(c1)/C(=C/c1ccccc1C)C(=O)N2	0.0%	-99.9*	?	0.0%	-40.7%
Cc1cccc(OCC(=O)Nc2ccc3c(c2)OCCO3)c1	61.3%	-29.4	i	5.1%	1.3%
COC(=O)c1sc(-c2cccs2)cc1NC(=O)/C=C/C(=O)O	?	-91.7*	i	-22.6%	-19.2%
CC(C)(C)n1nc2c(c1NC(=O)c1ccc(Cl)c([N+](=O)[O-])c1)CS(=O)(=O)C2	-14.6%	-97.5*	i	-12.1%	-3.5%
O=C(NC1CC(=O)N(c2ccc(Cl)cc2)C1)c1ccc(S(=O)(=O)N2CCCC2)cc1 (stereo unspecified)	.	.	.	1.0%	9.1%
O=C(O)c1ccc(/C=C/C(=O)c2ccc3c(c2)OCCCO3)cc1	2.7%	-102.7*	i	?	-83.1%
CCOC(=O)c1[nH]c2c(c1Cc1ccccc1)C(=O)CC(c1ccc(C(C)(C)C)cc1)C2 (stereo unspecified)	-13.1%	.	i	-25.0%	5.9%
Cc1ccc(Nc2nc(Cl)c(C=O)s2)cc1Cl	8.0%	-101.9*	.	4.7%	2.1%
O=C(c1ccccc1)N1CCc2cc(CNS(=O)(=O)c3ccc(Cl)s3)ccc21	.	.	.	-23.3%	-60.2%
CSCCC(NS(=O)(=O)c1cccc(C(F)(F)F)c1)C(=O)N(C)CCOc1ccc(Cl)cc1 (stereo unspecified)	-20.9%	-57.5*	i	?	1.4%
COc1ccc(C(=O)N2CC3(CC(c4cccc(NC(=O)COc5ccc(Cl)cc5)c4)=NO3)C[C@@H]2C(N)=O)cc1 (stereo partly specified)	?	-57.2*	?	?	-22.3%
COc1ccc2oc(=O)c(C(=O)N3CCN(c4ccc(C)cc4)CC3)cc2c1	-2.2%	.	i	?	-28.1%
Cc1cccc(Nc2nc(-c3sc(C)nc3C)cs2)c1	-5.4%	-53.8*	i	?	-16.0%
Cc1cc(NC(=O)c2ccc3[nH]c(C)c(C)c3c2)ccn1	-12.7%	-58.2*	i	0.0%	-13.0%
C[C@@H]1CN([C@H](C)CO)C(=O)c2cc(NC(=O)Nc3ccc(C(F)(F)F)cc3)ccc2O[C@H]1CN(C)C(=O)Nc1ccc(F)cc1	-29.8%	-61.5*	i	?	-0.1%
Cc1cc(C(=O)c2ccc(C(C)(C)C)cc2)c(NC(=O)CCl)s1	?	-50.7*	?	15.8µM*	-101.8%
COc1ccc(NC(=O)c2c(N)c(C(=O)c3ccc(OC)cc3)n3ccccc23)cc1	0.8%	.	i	-9.8%	-6.5%
CCc1ccc(C(=O)Nc2cc(CN3CCN(C)CC3)cc(C(F)(F)F)c2)cc1C#Cc1cnc2ccnn2c1	24.3µM*	.	.	.	.
COc1ccc(CNc2nc3ccccc3n2CCN2CCCCC2)c(OC)c1	-23.4%	-100.3*	?	?	-44.2%
COc1ccc(-c2noc(CCC(=O)NCCCN3CCC(Cc4ccccc4)CC3)n2)cc1	-17.1%	-64.5*	?	?	-57.1%
CCC1(C2CCN(Cc3cc4ccccc4o3)CC2)NC(=O)N(CC2COc3ccccc3O2)C1=O (stereo unspecified)	.	.	i	.	.
CCc1ccccc1N(C)C(=O)c1cn(CC(C)C)c(=O)c2cc(OC)c(OC)cc12	-38.7%	.	?	?	-29.4%
O=C(CCC1N=C2c3ccccc3N=C(SCc3cccc(F)c3)N2C1=O)NCc1cccs1 (stereo unspecified)	.	.	.	12.9%	-0.2%
Cc1cc(N/N=C/c2cccc(Cl)c2)nc(-n2nc(C)cc2C)n1	?	7.7	?	-20.5%	-41.2%
C/C=C(/C)C(=O)OC1c2c(ccc3ccc(=O)oc23)OC(C)(C)C1OC(=O)/C(C)=C\C (stereo unspecified)	?	-10.3	?	11.2µM*	-28.8%
